Assay results reported in the supplement of paper PMC11732987, “Enantioselective OTUD7B fragment discovery through chemoproteomics screening and high-throughput optimisation” (Communications Chemistry, 2025).

Tests used:
Assay in all cases: log2 ratio of Biotin-Ahx-Ub-VS probe labelling (fragment/DMSO); higher = less target engagement (more negative = stronger competition), active = hit call of the paper (q ≤ 0.05, log2 ratio ≤ -1)
Details in all cases: compound concentration: 200 uM; treatment time: 3 h
USP34 = USP34 (UniProt Q70CQ2)
In short: (§1)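 Each value is an average log2 ratio of fragment to vehicle, tested by unpaired t-test. The underlying Spectronaut label-free quantities were global-median-normalised, and only proteins with ≥2 unique peptides were included. Triplicate HEK293T lysate samples (495 µg) were exposed to fragment at 200 µM or vehicle for 3 h, then to Biotin-Ahx-Ub-VS at 0.5 µM final for 1 h, before NeutrAvidin enrichment of labelled DUBs, LysC and trypsin digestion, and diaPASEF LC-MS/MS.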

USP36 = biological target: T1, USP36 (UniProt Q9P275)
T1 sequence (whole entry): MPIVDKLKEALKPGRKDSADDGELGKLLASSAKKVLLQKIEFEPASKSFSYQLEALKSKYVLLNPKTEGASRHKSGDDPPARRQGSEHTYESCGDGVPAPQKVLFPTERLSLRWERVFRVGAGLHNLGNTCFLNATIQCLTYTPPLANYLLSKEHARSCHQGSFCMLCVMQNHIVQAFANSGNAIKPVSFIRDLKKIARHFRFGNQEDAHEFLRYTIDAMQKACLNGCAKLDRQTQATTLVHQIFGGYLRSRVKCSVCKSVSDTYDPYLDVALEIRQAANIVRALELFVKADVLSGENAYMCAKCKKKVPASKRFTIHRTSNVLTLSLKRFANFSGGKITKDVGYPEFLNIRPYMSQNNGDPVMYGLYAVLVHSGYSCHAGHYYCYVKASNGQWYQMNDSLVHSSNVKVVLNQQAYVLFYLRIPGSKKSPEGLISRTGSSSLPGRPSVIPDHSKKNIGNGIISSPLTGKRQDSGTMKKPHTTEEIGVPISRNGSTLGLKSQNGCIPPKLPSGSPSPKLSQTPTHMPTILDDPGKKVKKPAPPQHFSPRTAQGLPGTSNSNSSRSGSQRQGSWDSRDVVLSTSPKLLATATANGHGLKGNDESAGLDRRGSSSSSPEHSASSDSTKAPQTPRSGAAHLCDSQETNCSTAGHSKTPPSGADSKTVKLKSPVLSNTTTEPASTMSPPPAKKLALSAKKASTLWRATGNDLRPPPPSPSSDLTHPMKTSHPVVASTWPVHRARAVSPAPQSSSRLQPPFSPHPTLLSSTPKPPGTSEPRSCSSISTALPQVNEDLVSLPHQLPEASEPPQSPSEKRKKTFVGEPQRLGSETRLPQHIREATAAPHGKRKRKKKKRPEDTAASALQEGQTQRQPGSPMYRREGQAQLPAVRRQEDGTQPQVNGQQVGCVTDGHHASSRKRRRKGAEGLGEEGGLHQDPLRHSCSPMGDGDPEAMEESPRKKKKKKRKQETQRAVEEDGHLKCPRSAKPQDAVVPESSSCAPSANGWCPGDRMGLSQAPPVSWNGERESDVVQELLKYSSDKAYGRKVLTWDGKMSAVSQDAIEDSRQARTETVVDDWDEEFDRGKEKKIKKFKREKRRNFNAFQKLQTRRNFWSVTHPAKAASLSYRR
In short: as §1

USP38 = biological target: T2, USP38 (UniProt Q8NB14)
T2 sequence (whole entry): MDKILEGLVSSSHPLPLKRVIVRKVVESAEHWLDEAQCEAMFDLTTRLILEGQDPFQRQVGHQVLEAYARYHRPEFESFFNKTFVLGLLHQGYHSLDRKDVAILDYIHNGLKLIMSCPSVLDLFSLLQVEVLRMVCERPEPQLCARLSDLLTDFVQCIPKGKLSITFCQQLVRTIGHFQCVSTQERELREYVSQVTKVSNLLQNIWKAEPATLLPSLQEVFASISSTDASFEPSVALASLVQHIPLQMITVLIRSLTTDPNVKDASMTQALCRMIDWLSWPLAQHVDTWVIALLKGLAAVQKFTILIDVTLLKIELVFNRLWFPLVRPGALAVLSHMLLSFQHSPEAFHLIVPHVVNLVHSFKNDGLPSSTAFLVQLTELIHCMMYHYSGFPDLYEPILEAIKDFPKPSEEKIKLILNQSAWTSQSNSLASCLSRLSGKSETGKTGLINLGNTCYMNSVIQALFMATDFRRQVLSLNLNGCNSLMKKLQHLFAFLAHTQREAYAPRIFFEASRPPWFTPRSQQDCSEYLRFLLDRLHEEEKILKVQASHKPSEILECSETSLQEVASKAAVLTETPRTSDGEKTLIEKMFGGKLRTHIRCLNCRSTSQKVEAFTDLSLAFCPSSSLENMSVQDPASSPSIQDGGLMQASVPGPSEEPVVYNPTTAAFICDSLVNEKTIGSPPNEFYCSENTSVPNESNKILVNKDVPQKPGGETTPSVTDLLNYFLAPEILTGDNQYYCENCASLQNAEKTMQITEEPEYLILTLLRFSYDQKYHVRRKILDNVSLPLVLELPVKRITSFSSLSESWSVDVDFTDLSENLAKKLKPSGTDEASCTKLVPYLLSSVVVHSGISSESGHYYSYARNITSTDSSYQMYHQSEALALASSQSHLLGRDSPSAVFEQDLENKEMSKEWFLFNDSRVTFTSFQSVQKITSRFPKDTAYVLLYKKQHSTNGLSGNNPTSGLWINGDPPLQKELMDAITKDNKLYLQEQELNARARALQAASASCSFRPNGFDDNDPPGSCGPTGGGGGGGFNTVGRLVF
In short: as §1

USP39 = biological target: T3, USP39 (UniProt Q53GS9)
T3 sequence (whole entry): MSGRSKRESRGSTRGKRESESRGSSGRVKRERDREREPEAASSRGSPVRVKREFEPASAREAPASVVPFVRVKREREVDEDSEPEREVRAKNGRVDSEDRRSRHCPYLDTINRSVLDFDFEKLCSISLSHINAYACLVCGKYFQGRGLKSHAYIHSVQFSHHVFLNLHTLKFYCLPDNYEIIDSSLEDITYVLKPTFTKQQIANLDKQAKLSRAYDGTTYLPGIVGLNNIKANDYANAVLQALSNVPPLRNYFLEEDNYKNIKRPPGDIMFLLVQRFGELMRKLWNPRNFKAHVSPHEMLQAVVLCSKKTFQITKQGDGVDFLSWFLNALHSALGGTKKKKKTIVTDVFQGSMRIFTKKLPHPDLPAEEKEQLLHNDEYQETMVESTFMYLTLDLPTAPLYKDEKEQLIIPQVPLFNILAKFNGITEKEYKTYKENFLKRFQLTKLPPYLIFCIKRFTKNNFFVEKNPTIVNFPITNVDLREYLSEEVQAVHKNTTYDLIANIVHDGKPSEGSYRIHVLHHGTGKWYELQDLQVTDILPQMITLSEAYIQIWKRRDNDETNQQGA
In short: as §1

USP4 = biological target: T4, USP4 (UniProt Q13107)
T4 sequence (whole entry): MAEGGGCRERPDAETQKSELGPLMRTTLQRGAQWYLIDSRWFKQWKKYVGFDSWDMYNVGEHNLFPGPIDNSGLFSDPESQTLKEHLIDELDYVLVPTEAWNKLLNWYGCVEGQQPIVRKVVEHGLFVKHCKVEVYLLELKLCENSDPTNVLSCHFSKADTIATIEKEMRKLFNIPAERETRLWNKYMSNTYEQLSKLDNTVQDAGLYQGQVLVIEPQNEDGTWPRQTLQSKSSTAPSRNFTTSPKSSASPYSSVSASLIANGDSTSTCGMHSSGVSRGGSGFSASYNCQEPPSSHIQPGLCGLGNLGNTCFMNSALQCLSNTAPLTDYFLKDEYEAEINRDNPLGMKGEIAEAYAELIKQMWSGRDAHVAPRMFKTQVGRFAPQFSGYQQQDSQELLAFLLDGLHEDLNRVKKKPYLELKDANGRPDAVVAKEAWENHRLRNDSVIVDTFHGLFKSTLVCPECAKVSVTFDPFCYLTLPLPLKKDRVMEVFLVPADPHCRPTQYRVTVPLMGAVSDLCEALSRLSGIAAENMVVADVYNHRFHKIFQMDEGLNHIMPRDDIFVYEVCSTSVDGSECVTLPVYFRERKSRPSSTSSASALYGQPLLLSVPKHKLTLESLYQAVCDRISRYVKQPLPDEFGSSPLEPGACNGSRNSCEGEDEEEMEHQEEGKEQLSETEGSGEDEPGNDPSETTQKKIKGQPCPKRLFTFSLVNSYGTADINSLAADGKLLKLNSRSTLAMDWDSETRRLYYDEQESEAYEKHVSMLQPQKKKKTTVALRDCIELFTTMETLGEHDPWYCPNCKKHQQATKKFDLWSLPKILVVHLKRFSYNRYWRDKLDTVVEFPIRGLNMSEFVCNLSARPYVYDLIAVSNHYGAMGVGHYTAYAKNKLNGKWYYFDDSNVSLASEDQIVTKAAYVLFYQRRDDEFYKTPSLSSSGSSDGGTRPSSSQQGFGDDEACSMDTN
In short: as §1

Measured: log2 ratio of Biotin-Ahx-Ub-VS probe labelling

Sequence of USP34 (Q70CQ2 whole entry, the tested form may be a part): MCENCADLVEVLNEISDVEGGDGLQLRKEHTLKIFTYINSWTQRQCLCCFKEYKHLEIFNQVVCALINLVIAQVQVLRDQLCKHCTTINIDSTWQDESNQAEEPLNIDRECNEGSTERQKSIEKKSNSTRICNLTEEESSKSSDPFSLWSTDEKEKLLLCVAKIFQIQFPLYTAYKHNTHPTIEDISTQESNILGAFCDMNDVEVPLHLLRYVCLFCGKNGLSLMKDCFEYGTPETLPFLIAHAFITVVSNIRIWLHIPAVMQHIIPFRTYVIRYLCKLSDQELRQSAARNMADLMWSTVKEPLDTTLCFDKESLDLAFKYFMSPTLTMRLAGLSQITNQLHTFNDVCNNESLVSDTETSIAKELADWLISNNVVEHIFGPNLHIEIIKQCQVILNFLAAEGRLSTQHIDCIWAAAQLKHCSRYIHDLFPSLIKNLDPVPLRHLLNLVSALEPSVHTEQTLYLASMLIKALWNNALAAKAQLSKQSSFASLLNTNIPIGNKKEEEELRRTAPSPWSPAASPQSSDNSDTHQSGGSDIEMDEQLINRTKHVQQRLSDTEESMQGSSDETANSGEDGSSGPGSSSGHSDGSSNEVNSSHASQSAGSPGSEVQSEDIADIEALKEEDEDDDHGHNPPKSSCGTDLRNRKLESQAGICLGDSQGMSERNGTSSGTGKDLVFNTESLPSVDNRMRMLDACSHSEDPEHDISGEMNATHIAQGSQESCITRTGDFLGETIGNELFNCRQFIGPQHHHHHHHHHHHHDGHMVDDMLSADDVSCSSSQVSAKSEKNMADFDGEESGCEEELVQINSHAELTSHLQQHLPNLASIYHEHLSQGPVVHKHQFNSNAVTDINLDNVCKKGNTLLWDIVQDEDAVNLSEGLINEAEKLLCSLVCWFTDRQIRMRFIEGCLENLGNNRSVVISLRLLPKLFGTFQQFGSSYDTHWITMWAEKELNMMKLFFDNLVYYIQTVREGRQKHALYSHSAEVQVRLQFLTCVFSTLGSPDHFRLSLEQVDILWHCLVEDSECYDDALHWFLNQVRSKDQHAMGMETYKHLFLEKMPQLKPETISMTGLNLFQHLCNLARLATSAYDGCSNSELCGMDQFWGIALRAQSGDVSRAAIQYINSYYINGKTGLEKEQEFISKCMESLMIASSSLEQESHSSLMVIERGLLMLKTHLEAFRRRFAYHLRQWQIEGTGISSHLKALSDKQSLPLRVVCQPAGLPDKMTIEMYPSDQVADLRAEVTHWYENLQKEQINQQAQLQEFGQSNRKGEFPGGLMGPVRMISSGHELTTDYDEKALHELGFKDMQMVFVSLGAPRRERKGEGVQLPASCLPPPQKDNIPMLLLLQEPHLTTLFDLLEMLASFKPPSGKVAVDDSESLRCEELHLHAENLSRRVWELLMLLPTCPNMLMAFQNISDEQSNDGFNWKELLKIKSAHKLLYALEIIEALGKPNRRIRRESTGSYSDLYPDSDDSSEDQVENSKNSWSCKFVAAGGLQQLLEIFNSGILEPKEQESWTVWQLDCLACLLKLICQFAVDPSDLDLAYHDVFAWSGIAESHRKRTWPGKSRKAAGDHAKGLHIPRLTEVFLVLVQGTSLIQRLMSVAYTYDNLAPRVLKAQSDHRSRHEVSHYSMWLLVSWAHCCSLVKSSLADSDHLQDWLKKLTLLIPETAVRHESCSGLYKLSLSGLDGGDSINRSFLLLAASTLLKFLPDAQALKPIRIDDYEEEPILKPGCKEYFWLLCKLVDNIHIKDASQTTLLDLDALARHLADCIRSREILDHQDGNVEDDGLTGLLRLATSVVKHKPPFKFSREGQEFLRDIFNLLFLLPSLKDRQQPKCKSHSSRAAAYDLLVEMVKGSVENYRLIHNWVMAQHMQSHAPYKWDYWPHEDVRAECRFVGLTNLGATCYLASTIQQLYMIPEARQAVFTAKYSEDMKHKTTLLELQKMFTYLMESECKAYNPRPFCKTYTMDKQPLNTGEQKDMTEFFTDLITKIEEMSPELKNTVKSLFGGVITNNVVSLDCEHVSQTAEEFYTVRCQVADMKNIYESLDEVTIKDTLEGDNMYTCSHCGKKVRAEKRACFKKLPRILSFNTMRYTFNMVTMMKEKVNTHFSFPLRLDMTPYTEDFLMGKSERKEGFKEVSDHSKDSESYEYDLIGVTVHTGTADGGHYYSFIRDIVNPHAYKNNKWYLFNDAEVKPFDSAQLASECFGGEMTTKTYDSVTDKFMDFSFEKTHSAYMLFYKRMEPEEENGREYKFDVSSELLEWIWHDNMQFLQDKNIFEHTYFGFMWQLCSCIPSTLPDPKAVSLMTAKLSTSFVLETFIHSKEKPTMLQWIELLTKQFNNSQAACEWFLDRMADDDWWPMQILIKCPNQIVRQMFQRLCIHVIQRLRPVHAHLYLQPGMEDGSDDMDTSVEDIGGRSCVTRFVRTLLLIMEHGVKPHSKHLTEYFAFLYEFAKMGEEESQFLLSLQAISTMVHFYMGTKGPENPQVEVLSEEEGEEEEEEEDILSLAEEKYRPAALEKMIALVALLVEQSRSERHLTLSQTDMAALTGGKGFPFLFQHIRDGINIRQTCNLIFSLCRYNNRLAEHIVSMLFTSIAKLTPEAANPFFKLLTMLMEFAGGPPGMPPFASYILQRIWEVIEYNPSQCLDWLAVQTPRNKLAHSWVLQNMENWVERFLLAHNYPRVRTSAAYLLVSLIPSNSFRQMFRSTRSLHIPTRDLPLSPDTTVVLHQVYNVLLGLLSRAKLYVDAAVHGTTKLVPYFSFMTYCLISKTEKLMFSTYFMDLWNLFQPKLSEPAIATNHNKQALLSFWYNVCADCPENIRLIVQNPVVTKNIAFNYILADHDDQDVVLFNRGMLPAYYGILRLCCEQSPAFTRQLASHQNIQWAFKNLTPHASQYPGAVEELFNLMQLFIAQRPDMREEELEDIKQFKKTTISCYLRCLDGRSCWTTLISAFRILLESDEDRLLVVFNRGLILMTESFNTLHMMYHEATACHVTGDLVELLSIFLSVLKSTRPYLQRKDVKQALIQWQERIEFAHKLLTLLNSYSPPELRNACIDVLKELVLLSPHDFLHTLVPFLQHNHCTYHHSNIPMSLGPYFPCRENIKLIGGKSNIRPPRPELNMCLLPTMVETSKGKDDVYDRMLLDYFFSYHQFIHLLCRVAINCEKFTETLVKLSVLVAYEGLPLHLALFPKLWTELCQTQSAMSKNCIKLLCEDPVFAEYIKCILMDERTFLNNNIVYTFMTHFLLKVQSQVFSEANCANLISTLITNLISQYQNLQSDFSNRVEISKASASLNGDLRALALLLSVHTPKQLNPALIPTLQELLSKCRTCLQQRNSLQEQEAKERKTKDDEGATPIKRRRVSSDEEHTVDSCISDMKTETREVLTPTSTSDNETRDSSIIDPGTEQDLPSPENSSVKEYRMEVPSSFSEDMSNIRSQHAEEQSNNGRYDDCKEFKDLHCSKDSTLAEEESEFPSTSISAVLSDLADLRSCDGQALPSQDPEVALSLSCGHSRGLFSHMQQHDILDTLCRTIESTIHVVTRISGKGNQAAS

Cc1cccc2nc(CCNC(=O)CCl)cn12.Cl
inactive: USP34 -0.19 | USP36 -0.179 | USP38 -0.0583 | USP39 0.203 | USP4 -0.184
